# In PubChem BioAssay AID793 (The Scripps Research Institute Molecular Screening Center, 2007):
# Among all 140,000 compounds or so, about 1,400 (1%) were called active. For the sample, actives were picked, then their nearest neighbours and some compounds at random. A number with no mark means an inactive call. No stated cut-off is given here; in the data, active means inhibition above about 17%; inactive means the rest.
# Molecular target: Neuropeptide Y receptor type 2 (Homo sapiens) (UniProt P49146)
# Assay: blockers of human neuropeptide Y Y2 receptor – cell-based, primary screen (AID 793);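 further: 0% = vehicle with agonist challenge and 100% = reference antagonist with challenge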
# Settings: NPY-Y2 expressing cells, antagonist mode; at 2.7 µM; hits give high values
# Sequence of Neuropeptide Y receptor type 2 (Homo sapiens) (P49146 whole entry, looked up): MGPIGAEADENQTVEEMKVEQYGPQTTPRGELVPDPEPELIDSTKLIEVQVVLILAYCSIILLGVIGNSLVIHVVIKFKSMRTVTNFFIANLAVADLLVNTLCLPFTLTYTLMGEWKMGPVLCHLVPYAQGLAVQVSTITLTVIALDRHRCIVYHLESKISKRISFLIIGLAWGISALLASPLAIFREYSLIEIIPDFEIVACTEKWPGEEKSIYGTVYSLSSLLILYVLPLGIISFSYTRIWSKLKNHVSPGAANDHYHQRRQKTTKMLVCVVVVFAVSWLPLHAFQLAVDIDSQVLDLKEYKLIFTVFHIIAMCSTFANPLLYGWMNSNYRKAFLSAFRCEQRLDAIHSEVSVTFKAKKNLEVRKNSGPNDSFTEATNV
row,SMILES,inhibition
1,CN(C)S(=O)(=O)c1cc(NC(=O)CN2C(=O)NC3(CCCc4ccccc43)C2=O)ccc1Cl (stereo unspecified),-4.1%
2,O=C(NCCN1CCOCC1)c1cc(Sc2cccc(Cl)c2)nc2ccccc12,3.17%
3,CC(=O)Nc1nonc1-c1nc2ccccc2n1Cc1ccccn1,0.29%
4,Cc1cc(C(=O)OCC(=O)Nc2nnc(C(C)C)s2)c2ccccc2n1,4.1%
5,O=C1OC(/C=C/c2ccccc2)=NC/1=C/c1ccco1,0.56%
6,CCOC(=O)c1c(C)n(C)c2ccc(OC)c(NS(=O)(=O)CC)c12,-1.01%
7,CCOC(=O)/C(C#N)=C/c1ccc(N2CCN(Cc3ccccc3)CC2)cc1,5.28%
8,CNC(=S)NNC(=O)c1sccc1OCc1ccccc1,-0.16%
9,CCOc1cccc(SCc2noc(C(=O)NC(C)C)c2C(=O)O)c1,6.09%
10,O=C(NC1CCN(Cc2ccccc2)CC1)c1c(F)cccc1F,0.52%
11,COc1cc(/C=C/C(=O)O)cc(S(=O)(=O)Nc2ccccc2SC)c1OC,1.33%
12,CCCc1nc(SCC(=O)Nc2ccccc2OC)c2c(=O)n(C)c(=O)n(C)c2n1,21.6% (active)
13,Cc1nc2c(C(=O)NCc3cccs3)cnn2c(C)c1Cc1ccc(F)cc1,11.8%
14,O=C(CNC(=O)C(c1ccccc1)c1ccccc1)N/N=C\c1ccc2c(c1)OCO2,9.72%
15,Cc1ccc(C(=O)CS(C)(=O)=O)cc1,4.03%
16,CCC(c1nnnn1C1CCCC1)N(Cc1cccs1)Cc1cc2cccc(C)c2[nH]c1=O (stereo unspecified),18% (active)
17,CCN1CCN(c2c(Cl)cccc2NC(=O)c2ccc(Br)o2)CC1,31.1% (active)
18,COc1ccc(-c2csc3ncnc(Oc4ccc5c(C)cc(=O)oc5c4)c23)cc1,6.66%
19,CCCOC(=O)c1ccc(N2C(=O)c3ccccc3C2=O)cc1,-1.24%
20,Cc1ccc(NC(=O)CC2S/C(=N/N=C3\CCCc4ccccc43)NC2=O)cc1 (stereo unspecified),-0.03%
21,Cc1cc(C)c2c(-n3cccc3)c(NC(=O)OCc3ccccc3)sc2n1,24.7% (active)
22,Cc1ccc(N/N=C2\COC(C)(C)CC2=O)cc1,1.13%
23,Cc1ccc(NC(=O)CN2CCC3(O)CCCCC3C2c2ccc3c(c2)OCO3)c(C)c1 (stereo unspecified),21.3% (active)
24,COc1ccc(NC(=O)/C(Cl)=C(/Cl)S(=O)Cc2ccc(C)cc2)cn1 (stereo unspecified),52% (active)
25,Cc1cc(C)nc(-n2ncc3c2CC(c2ccc(C(C)C)cc2)CC3=O)n1 (stereo unspecified),24.9% (active)
26,CC1CCCCN1CC(=O)NCc1ccc2c(c1)OCO2 (stereo unspecified),1.99%

row,SMILES,inhibition
1,CCN(CC)c1ccc(C2C3CCCCC3(O)CCN2CC(=O)Nc2ccccc2)cc1 (stereo unspecified),5.72%
2,Cc1cc(NC(=O)COC(=O)COc2ccc(Cl)cc2C)c([N+](=O)[O-])cc1C,5.09%
3,CN1CCN(C(=O)Cn2c(C(F)(F)F)nc3ccccc32)CC1,-1.96%
4,O=C(CCCCCNC(=O)c1ccccc1)N/N=C/c1ccccc1,-0.13%
5,CCOC(=O)Cc1csc(SCC(=O)NC(C)C23CC4CC(CC(C4)C2)C3)n1 (stereo unspecified),5.04%
6,O=S(=O)(O)c1nc2ccccc2n1Cc1ccc(Cl)cc1,3%
7,Nc1nonc1-c1nc2ccccc2n1Cc1ccc(F)cc1,18.1% (active)
8,O=C(/C=C/c1ccc(F)cc1)NC(=S)NNC(=O)c1cccnc1,2.46%
9,CCC1S/C(=N/N=C/c2ccco2)NC1=O (stereo unspecified),2.82%
10,CN(Cc1ccccc1)Cc1ccccc1F,1.28%
11,Cc1nnc(NC(=O)/C=C/c2ccco2)s1,10.7%
12,CN(C)CCNC(=O)/C(=C/c1cccc([N+](=O)[O-])c1)NC(=O)c1ccccc1,1.28%
13,COc1ccc(CCNC(=O)CSc2nnc(-c3cccc(F)c3)o2)cc1OC,-1.35%
14,CCC1(CC)Cc2ccccc2-c2nc3ccccc3c(=O)n21,7.5%
15,CCOc1ccc(NC(=S)NC(=O)/C=C/c2ccc(OC)cc2)c([N+](=O)[O-])c1,0.55%
16,Cc1cccc(OCC(O)Cn2c(=N)n(CCN3CCOCC3)c3ccccc32)c1 (stereo unspecified),19.8% (active)
17,CCCCCNC(=O)Cc1ccc(OC)cc1,20.3% (active)
18,N=c1c2c(-c3ccccc3)c(-c3ccccc3)oc2ncn1Cc1ccco1,20.1% (active)
19,Cc1ccc(C)c2[nH]c(=O)c(CCNC(=O)c3cccs3)cc12,2.37%
20,COCc1nc2ccccc2n1Cc1ccccc1Br,4.55%
21,Cc1ccc(S(=O)(=O)c2ccc(Cl)cc2)cc1S(=O)(=O)NC(C(=O)O)C(C)C (stereo unspecified),-0.6%
22,CCCC(=O)C1CCN(Cc2ccccc2)CC1,0.89%
23,C/C(=C/C(=O)N1CCN(C)CC1)C(=O)O,1.55%
24,CN(C)Cc1ccc(F)cc1Sc1cc(Cl)ccc1Cl,20.2% (active)
25,CCOC(=O)c1ccc(N/C(=N/S(=O)(=O)c2ccccc2)c2ccccc2)cc1,0.02%
